Only some compounds are listed: those with a hit (about 9.4% of all), similar ones and a draw of the others.
NPC1 promoter act: activates the NPC1 promoter; Huh7 NPC1 promoter luciferase reporter, 24 h; Potency, µM (doses to about 9.22 µM), for inactives: at the top dose activation, most hits filed as activators; 320,000 tested, 2.4% active; AID 485313; also: % of control where 0% means no effect; nearly all actives have a fitted effect of over 60% in size
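Stably transfected Huh7 (NPC1 promoter→luciferase), 1500 cells/well in Opti-MEM + 10% FBS, 2 h settle, then compound 24 h at 37 °C. Luminescence after 10 min with Amplite reagent.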
FLuc counter: counter-screen for miR-21 project: firefly luciferase inhibitors or activators; AID 588342; purified FLuc, Km substrates, luminescence inhibition; Potency, µM (series often up to 57.5 µM), for inactives: top-dose activity change, negative = inhibition, usual class: inhibitors; 360,000 tested, 6.9% active;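 also: plate controls were vehicle for no effect and reference inhibitor for full effect; nearly all actives have a fitted effect of over 55% in size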
Target sequence (P08659 whole entry, looked up): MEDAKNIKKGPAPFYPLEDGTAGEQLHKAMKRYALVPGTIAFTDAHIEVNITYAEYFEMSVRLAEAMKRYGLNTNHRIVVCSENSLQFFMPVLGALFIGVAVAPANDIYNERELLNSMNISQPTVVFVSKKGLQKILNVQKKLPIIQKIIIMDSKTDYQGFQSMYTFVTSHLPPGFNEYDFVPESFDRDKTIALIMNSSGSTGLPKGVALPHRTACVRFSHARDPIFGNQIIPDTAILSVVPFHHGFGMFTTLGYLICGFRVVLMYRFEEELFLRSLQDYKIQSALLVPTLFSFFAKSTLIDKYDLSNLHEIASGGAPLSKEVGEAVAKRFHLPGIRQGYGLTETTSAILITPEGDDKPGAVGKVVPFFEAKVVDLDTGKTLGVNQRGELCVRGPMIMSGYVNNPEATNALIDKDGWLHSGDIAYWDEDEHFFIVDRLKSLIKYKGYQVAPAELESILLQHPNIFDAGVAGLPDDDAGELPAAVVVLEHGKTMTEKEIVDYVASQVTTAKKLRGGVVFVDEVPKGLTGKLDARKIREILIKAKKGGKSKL
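Purified P. pyralis luciferase, 10 nM final, with Km-level 10 uM D-luciferin and 10 uM ATP in 50 mM Tris acetate pH 7.5, 10 mM Mg acetate, 0.01% Tween-20, 0.05% BSA; 6-point qHTS titration about 60 µM downward; luminescence read.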
ELG1 genotox: genotoxicity induction in ELG1-luciferase HEK293T cells; HEK293T ELG1-luciferase reporter, luminescence, 16 h; 330,000 tested, 1.3% active; AID 504466; Potency, µM (series often up to 46 µM), inactives show top-dose activity change, positive = activation, actives largely listed as activators; also: % of control where 0% means no effect; nearly all actives have a fitted effect of over 60% in size
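HEK293T cells expressing luciferase-tagged ELG1 were treated with compound or DMSO for 16 hr at 37°C. Luciferase activity was then read after 30 min with ONE-Glo at room temperature; rising signal flags genetic stress.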
Rab9 prom act: Rab9 promoter activation; Huh7 Rab9 promoter-luciferase reporter, luminescence, 24 h; Potency, µM (doses to about 9.22 µM), for inactives: at the top dose activation, negative = inhibition, usual class: activators; 320,000 tested, 2.8% active; AID 485297; also: % of control where 0% means no effect; nearly all actives have a fitted effect of over 60% in size
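Luciferase signal after 10 min detection reagent at ambient indicates Rab9 promoter upregulation; stably transfected Huh7 cells were treated 24 h with compound in DMSO at 37 °C, 5% CO2.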
SMN2 splice up: SMN2 splice variant enhancement; HEK293 SMN2-luciferase splicing reporter, luminescence, 30-36 h; Potency, µM (titrated, usually from 46.1 µM), inactives show top-dose activity change, positive = activation, actives largely listed as activators; 210,000 tested, 2.8% active; AID 1458; also: % of control where 0% means no effect; nearly all actives have a fitted effect of over 55% in size
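HEK293 cells carry an SMN2 […]–luciferase reporter in which exon 7 inclusion puts luciferase in frame. Cells were plated 10-12 h before compound addition, then incubated 30-36 h at 37C. ONE-Glo luminescence was read; sodium butyrate at 4.5 mM final served as control.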
ELG1 DNA repair: blocks ELG1-dependent DNA repair in HEK293T cells; HEK293T ELG1-luciferase reporter, luminescence, 16 h; DNA damage induced by 5-fluorouridine; Potency, µM (highest dose often 46.1 µM), for inactives: at the top dose activity change, negative = inhibition, most hits filed as inhibitors; 330,000 tested, 2.3% active; also: % is scaled to controls: 0 for no effect and ±100 for the full control effect; nearly all actives have a fitted effect of over 55% in size
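In this reporter screen, reduction of luminescence relative to DMSO vehicle indicated activity. Compounds and 5-fluorouridine were added together to 2,000 cells per well, incubated for 16 hr at 37 °C, then developed with ONE-Glo.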
* = called active by the depositor; ? = inconclusive; nt = not tested or not shown; [ ] = dose if it differs, or a comment. Calls follow the shape of the dose curve; as a rule, active = well fitted curve in the direction sought with a large enough effect; inconclusive = small, poorly fitted or top-dose-only effect, or another doubt; inactive = no such curve, though single readings can be large; an effect the other way counts as inactive or inconclusive. Potency is read from the fitted curve at half-maximal effect.

SMILES | NPC1 promoter act | FLuc counter | ELG1 genotox | Rab9 prom act | SMN2 splice up | ELG1 DNA repair
CCCc1nnc(NC(=O)c2cc(=O)c3cc(C)c(C)cc3o2)s1 | nt | 12µM* | nt | nt | -3% | nt
CCS(=O)(=O)N1CCC2(CC1)OC(=O)C(C)=C2C(=O)NCc1ccc(OC)c(OC)c1 | nt | 2% | nt | nt | nt | nt
Cc1cc(C)cc(C(=O)N(Cc2nc(-c3ccc(Cl)cc3)no2)C(C)C)c1 | nt | -9% | nt | nt | -6% | nt
Cc1ccc2nc(NC(=O)c3cc(=O)c4cc(C)c(C)cc4o3)sc2c1 | nt | -8% | nt | nt | -5% | nt
O=C(Cn1cc(C(=O)c2ccccc2)c(=O)c2cc3c(cc21)OCCO3)Nc1ccc(F)c(F)c1 | nt | -7% | nt | nt | 0% | nt
O=S(=O)(c1ccc(-c2nc3ccccc3s2)cc1)N1CCCC1 | ? | -12% | ? | 2.8µM* | -13% | ?
Cn1c(=O)c([N+](=O)[O-])c(N2CCSCC2)c2ccccc21 | -4% | -2% | 0% | 1% | nt | ?
c1ccc2nc(-c3nc4ccccc4o3)ccc2c1 | ? | 0.24µM* | ? | 3.2µM* | nt | ?
CNS(=O)(=O)c1ccc(NC(=O)Nc2cccc(F)c2)cc1 | 12% | 19µM* | 1% | ? | nt | ?
CCOC(=O)N1CCN(CC(=O)Nc2nc3ccccc3s2)CC1 | -5% | 0% | -4% | 0% | nt | -23%
O=C(Nc1cccc(S(=O)(=O)NC2=NCCC2)c1)c1ccc(OC(F)F)cc1 | -3% | 11µM* | 0% | 0% | nt | ?
O=C(NCCc1ccccc1)C(=O)NCC1OCCCN1S(=O)(=O)c1cc(F)ccc1F (configuration not stated) | -3% | 3% | -7% | -1% | nt | -25%
Cc1cc(C(=O)N/N=C/c2ccc3c(c2)OCO3)c2ccccc2n1 | -32% | -18% | 5% | -23% | nt | ?
O=S(=O)(c1cccs1)N1CCN(CC(O)COc2cccc(Br)c2)CC1 (configuration not stated) | -4% | -2% | -7% | 3% | -17% | 21µM*
COc1ccc(-c2csc(NC(=O)c3cccs3)c2C(=O)O)cc1OC | 13% | 24µM* | -3% | 15% | 16% | ?
O=c1cc(C(F)(F)F)[nH]c2ccc(OC(F)(F)F)cc12 | -4% | 21µM* | -7% | -1% | nt | ?
NCCNc1cccc2ccccc12 | nt | nt | nt | nt | -11% | nt
O=C(Nc1ccc(F)cc1F)c1csc(-c2ccncc2)n1 | 15% | ? | 9% | 11% | 9% | 10%
O=C(NNC(=S)Nc1ccccc1)Nc1ccccc1 | 15% | ? | 13% | 22% | 5.6µM* | ?
CCOc1ccc(C(=O)NCC2CCCO2)cc1 (configuration not stated) | 21% | ? | ? | 28% | ? | ?
Cc1cccc(NC2=CC(c3cccc(Br)c3)N(c3cccc(C)c3)C2=O)c1 (configuration not stated) | nt | 0% | nt | nt | 12% | nt
Cc1ccc(NS(=O)(=O)c2ccc(C(=O)N3CCN(c4ccccn4)CC3)cc2)cc1 | -3% | 4% | -14% | -23% | -47% | 15µM*
Cc1n[nH]c(C)c1Cc1c(F)cccc1Cl | -5% | -20% | -4% | -3% | nt | -4%
CC1CCN(C(=O)CSc2nnc(-c3ccccc3Cl)o2)CC1 | nt | 3% | nt | nt | 0% | nt
CCCCOc1ccc(C(=O)Nc2cc(C)c(OCC(=O)N3CCOCC3)c(C)c2)cc1 | 14% | 2.1µM* | -6% | 0% | -68% | ?
SMILES | NPC1 promoter act | FLuc counter | ELG1 genotox | Rab9 prom act | SMN2 splice up | ELG1 DNA repair
O=C(N/N=C/c1ccc[nH]1)c1ccccc1OCc1ccc(F)cc1 | -2% | -2% | 5% | -3% | nt | -2%
COc1ccc(C(=O)Nc2nc3ccc(OC)cc3s2)cc1 | 2.5µM* | 1.7µM* | ? | ? | nt | ?
Nc1ccc(C(=O)OCc2nc3ccccc3s2)cc1 | 17% | 17µM* | ? | 27% | 2% | ?
CCOC(=O)c1[nH]c(C)c(C(=O)NCc2cccc(OC)c2)c1C | nt | -6% | nt | nt | nt | nt
Nc1nc(CSc2nc3ccccc3[nH]2)cs1 | ? | ? | 12% | ? | 19% | ?
Cc1cccc(NC(=O)Nc2cccc(F)c2)n1 | ? | 13µM* | ? | ? | 11% | ?
c1csc(-c2nc(N3CCCCC3)no2)c1 | 2.2µM* | 6.7µM* | 15µM* | 1.6µM* | nt | ?
CC(C)C(=O)Nc1nc(-c2ccccc2)ns1 | 3.5µM* | 15µM* | ? | 2.8µM* | 2.2µM* | ?
Cc1ccc(-c2nnc(SCC(=O)c3ccc(Cl)cc3)n2-c2ccccc2)cc1 | nt | -5% | nt | nt | nt | nt
COc1cccc(/C=C/C(=O)NNC(=O)c2ccncc2)c1 | 0% | ? | 0% | -1% | nt | 0%
COc1ccc(-c2csc3ncnc(N4CCN(c5ccccc5Cl)CC4)c23)cc1 | -10% | 3% | -20% | -2% | nt | 13µM*
COc1ccc(-n2nc(C(=O)NCC(=O)Nc3cc(OC)c(OC)c(OC)c3)c3ccccc3c2=O)cc1OC | -5% | -1% | -9% | -2% | nt | 2.3µM*
COc1ccc(OC)c(NC(=O)CN2CCCN(Cc3ccccc3Cl)S2(=O)=O)c1 | nt | 3% | nt | nt | nt | nt
CN(CCCNC(=O)c1cccc(N2CCCC2=O)c1)c1ccccc1 | 1% | -6% | -1% | 0% | 3.2µM* | 0%
Cc1ccccc1-c1cc2nc(C)c(C)c(=O)n2[nH]1 | ? | 19µM* | ? | ? | nt | ?
CCOc1ccc(NC(=O)c2cccc3ccccc23)cc1 | -11% | -17% | 4% | 14% | nt | -24%
Cc1ccc(SCc2nc(-c3cccnc3)no2)cc1 | 11% | 1%[2.3 µM] | 1% | 12% | 8% | 13%
COc1ccc(C2CC2/C(=N/OC(=O)c2cccs2)c2ccccc2)cc1 (configuration not stated) | ? | 12µM* | ? | ? | ? | ?
Cc1ccc(OCC(=O)N(Cc2ccco2)Cc2ccco2)cc1C | nt | -18% | nt | nt | -6% | nt
CC(=O)c1ccc(N(C)C)cc1 | 0% | -3% | 7% | 0% | 19% | 15%

Bioassay records: PubChem, National Center for Advancing Translational Sciences (NCATS)
